Pf growth 48h: Primary qHTS for delayed death inhibitors of the malarial parasite plastid, 48 hour incubation. Potency, µM (series often up to 28.7 µM), for the others: top-dose activity change, negative = inhibition, hits mostly inhibitors. 5.9% of 310,000 active. P. falciparum luciferase growth in erythrocytes, 48 h; note: potency is the fitted concentration of half-maximal effect; % is set by controls: 0 for no effect and ±100 for the full control effect
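In quantitative HTS format, infected erythrocytes bearing luciferase-reporter parasites were treated for a single generation at 37 C. Luminescence after adding detection reagent served as the growth measure.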
Sm TGR block: qHTS Assay for the Inhibitors of Schistosoma Mansoni Peroxiredoxins; purified TGR, DTNB reduction, TNB absorbance 405 nm; Potency, µM (highest dose often 114 µM), for inactives: at the highest dose activity change, negative = inhibition, hits mostly inhibitors; 3% of 360,000 active; AID 485364, 2010; note: potency is the fitted concentration of half-maximal effect; % is set by controls: 0 for no effect and ±100 for the full control effect; nearly all actives have a fitted effect of over 60% in size
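Kinetic colorimetric format: TGR-catalysed, NADPH-driven DTNB reduction monitored via TNB absorbance. Enzyme dispensed at 20 nM; compound exposure 15 min at room temperature before reaction start.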
Pf growth 96h: Primary qHTS for delayed death inhibitors of the malarial parasite plastid, 96 hour incubation; P. falciparum luciferase reporter growth, 96 h; Potency, µM (series often up to 28.7 µM), without a hit: at the top dose activity change, negative = inhibition, hits mostly inhibitors; 6.9% of 320,000 active; AID 504834, 2011; note: potency is the fitted concentration of half-maximal effect; % is set by controls: 0 for no effect and ±100 for the full control effect
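Two parasite generations (96 h, 37 C, 5% CO2) of compound exposure in infected erythrocytes (0.05% parasitemia, 2% hematocrit). Luciferase-reporter P. falciparum; decreased luminescence indicates inhibited growth, aimed at apicoplast-acting delayed death.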
Shiga inhibitor: A qHTS for Small Molecule Inhibitors of Shiga Toxin; Vero cells, Shiga toxin protein synthesis inhibition reporter; inhibition, % at 38.7 µM; 9.2% of 290,000 active; in the data active = inhibition mostly above about 28%, no sharp cut-off; inactive = mostly below about 43%; note: 0% is about no effect
NS1 inh: qHTS Assay for Inhibitors of Influenza NS1 Protein Function. Potency, µM (top dose mostly 46.1 µM), for the others: at the highest dose activity, positive = more growth. 0.4% of 270,000 active; calls by dose curve; note: potency is the fitted concentration of half-maximal effect; actives are rising curves; nearly all actives have a fitted effect of over 50% in size
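OD600 was taken as the measure of yeast growth restored by compound in an NS1-expressing S. cerevisiae strain. Cells had been washed out of glucose medium and diluted 1:100 into galactose -URA medium, pH 6.0.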
CHX counter: Cycloheximide Counterscreen for Small Molecule Inhibitors of Shiga Toxin; cell reporter, cycloheximide protein synthesis inhibition counterscreen; max response, %; 12% of 300,000 active; AID 2314, 2010; in the data active = max response mostly above about 13%, no sharp cut-off; inactive = mostly below about 14%; note: read at 38.3 µM for the half of the compounds with a filed dose; 0% is about no effect
Numbers without * were called inactive; ? = inconclusive; nt = not tested or not shown; [ ] = dose if it differs, or a comment. This is a sample that favours compounds with a hit; in the whole collection about 21% have one here. Unless noted, calls come from the whole dose curve; as a rule, active = well fitted curve in the direction sought with a large enough effect; inconclusive = small, poorly fitted or top-dose-only effect, or another doubt; inactive = no such curve, though single readings can be large; an effect the other way counts as inactive or inconclusive.

SMILES	Pf growth 48h	Sm TGR block	Pf growth 96h	Shiga inhibitor	NS1 inh	CHX counter
Cc1ccc(NC(=O)c2ccc(Cl)c(S(=O)(=O)N3CCCC3)c2)nc1	?	2.0%	?	nt	nt	nt
O=C(c1cc2ccccc2oc1=O)N(Cc1cccc(Cl)c1)C1CCS(=O)(=O)C1 (stereo not drawn)	nt	-1.2%	nt	nt	nt	nt
COc1cccc(-c2nnc3n(Cc4ccc(C)cc4)c(=O)c4ccccc4n23)c1O	nt	-0.4%	nt	nt	nt	nt
CN(C)CCCSc1nc2ccccc2s1	94.7%	6.8%	57.9%	68.1*	nt	22.6*
Cc1onc(-c2ccccc2)c1C(=O)N/N=C/C(Br)=C/c1ccccc1	-9.2%	-3.4%	13.9%	-3.7	13.7%	-0.7
COc1ccc(NC(=S)NCc2cccs2)cc1	18.1%	nt	?	46.9*	-3.7%	19.4*
CC(=O)Cn1ncc(N(C)Cc2ccccc2)c(Cl)c1=O	97.1%	9.4%	92.1%	63.7*	5.9%	47.8*
COC(=O)c1ccc(O)c(Sc2cc(C(=O)OC)ccc2O)c1	8.7%	7.5%	-25.8%	-5.5	-26.5%	6.6
CCOC(=O)C/C(N)=N/NC(=O)c1ccc(Cl)cc1Cl	21.8%	2.3%	14.7%	13.8	7.7%	-2.9
CC(=O)Nc1ccc(NC(=O)C(c2ccccc2)N2Cc3ccccc3C2=O)cc1 (stereo not drawn)	nt	-3.9%	nt	nt	nt	nt
CC1CCN(S(=O)(=O)c2ccc3c(c2)N(CC(=O)NCc2ccccc2)C(=O)CO3)CC1	nt	3.8%	nt	nt	nt	nt
O=C(NCc1ccco1)c1ccc2c(c1)N(Cc1ccccc1F)C(=O)c1ccccc1S2=O (stereo not drawn)	nt	-2.0%	nt	nt	nt	nt
COc1ccc(-c2noc(CSc3nnc(Cc4ccccc4)n3-c3ccc(Cl)cc3)n2)cc1	nt	14.2%	?	-6.6	9.8%	-1.0
Cc1ccc(C(=O)COC(=O)c2cccc([N+](=O)[O-])c2)s1	64.3%	-1.1%	25.1%	nt	nt	nt
CN1CCc2c(sc(NC(=O)c3ccc4ccccc4c3)c2C(N)=O)C1	-70.2%	8.7%	?	91.8*	-33.7%	48.8*
COCCNc1nc(-c2cc(C)n(CCc3ccc(OC)cc3)c2C)cs1	2.62µM*	?	?	6.2	nt	-4.4
COc1cccc(-c2cc(C(=O)Nc3c(C)nn(Cc4ccccc4)c3C)no2)c1	?	11.2%	?	8.6	-57.4%	7.1
CCC(=O)N1CCN(c2ccccc2NC(=O)COc2ccc(C(C)C)cc2)CC1	10.4µM*	0.2%	?	-5.1	-30.9%	-2.6
Nc1nc(CN2CCN(C(c3ccccc3)c3ccccc3)CC2)nc(Nc2ccccc2)n1	8.28µM*	?	4.65µM*	-0.3	9.6%	-0.8
CC[n+]1c(C)cc(C)n1-c1ccccc1	?	8.8%	8.28µM*	-8.8	nt	-5.5
CCOC(=O)c1cc(NC(=O)Nc2ccccn2)c(C)nc1C	42.1%	0.1%	54.7%	36.7	nt	27.1*
COc1c(C)cc(C(=O)C2CCCN(Cc3cccc(O)c3)C2)cc1C (stereo not drawn)	11.7µM*	-15.2%	0.7%	-0.5	-12.9%	-2.8
COc1cccc(-n2nnnc2SCC(=O)Nc2ccc(OC)cc2OC)c1	24.4%	2.5%	2.8%	-7.3	3.8%	-2.1
O=C(NC1CCCCC1)N(Cc1cc2cc3c(cc2[nH]c1=O)OCCO3)C1CCCCC1	nt	2.0%	5.86µM*	-6.4	4.5%	-1.3
CCOC(=O)CSc1nc2sc(C)c(C)c2c(=O)n1C	-12.8%	-6.8%	-11.4%	-0.4	-9.9%	-3.7
SMILES	Pf growth 48h	Sm TGR block	Pf growth 96h	Shiga inhibitor	NS1 inh	CHX counter
CCCCC(=O)c1c(O)c2ccccc2oc1=O	38.7%	-11.6%	nt	-13.1	-82.2%	11.0
Cc1ccc2nc(SCC(=O)NCCCN3CCCC3=O)[nH]c2c1	3.3%	1.0%	8.5%	nt	nt	nt
COc1ccc(S(=O)(=O)O/N=C2\CCSc3ccc(C)cc32)cc1	2.94µM*	-5.1%	?	-4.4	-3.2%	1.0
CCc1nnc(NC(=O)C2CCCO2)s1 (stereo not drawn)	44.6%	7.6%[57.1 µM]	-4.1%	27.5	2.2%	17.2*
COc1cc(OC)cc(C(=O)Nc2cc(-c3nc4cc(Cl)ccc4o3)ccc2Cl)c1	nt	2.3%	nt	nt	nt	nt
O=C1CCC(C(=O)Nc2cccc(Oc3ccccc3)c2)=NN1	-15.4%	-0.5%	?	16.0	nt	14.7*
CCCCNC(=O)c1cc(-c2ccc(OC)c(OC)c2)on1	nt	0.8%	3.29µM*	30.9	-52.4%	14.2*
CC(=O)c1ccc(NC(=O)C(C)Oc2ccc(N(C)S(=O)(=O)c3ccc(C)cc3)cc2)cc1 (stereo not drawn)	14.7µM*	-2.7%	13.1µM*	nt	nt	nt
Cc1cccc(C(=O)Nc2ccc3c(c2)nc(C)n3C)c1	202.3%	-0.3%	424.0%	41.0*	2.2%	38.9*
Cc1c(Cl)cccc1NC(=O)c1cc(-c2ccc(O)cc2)on1	nt	nt	nt	nt	-83.2%	nt
CCN(CC(=O)Nc1c(F)cccc1F)C(=O)Cc1ccc(S(=O)(=O)N2CCOCC2)s1	?	1.4%	-1.3%	nt	nt	nt
CCc1cc(C(=O)COc2ccc(F)cc2)c(O)cc1O	4.7%	-0.3%	-5.5%	40.3*	-48.2%	19.6*
Clc1cccc(Cl)c1/C=C/c1ccn[nH]1	8.9%	17.5%	9.5%	66.8*	-44.5%	35.3*
CS(=O)(=O)c1ccc(C(=O)NNC(=O)c2ccccc2-n2cccc2)cc1	6.6%	-17.4%	-26.5%	nt	nt	nt
CCn1ncc(C2=NOC(C(=O)NCC(C)C)C2)c1C (stereo not drawn)	nt	-1.0%	nt	-13.5	-0.1%	-2.1
CON(C)S(=O)(=O)c1ccc2c(c1)N(Cc1ccc(C)cc1)C(=O)C1CCCN21 (stereo not drawn)	?	-23.9%	0.828µM*	3.3	5.5%	-4.9
CSc1nc(Cc2ccccc2)nc2ccccc12	14.4%	nt	104.3%	-5.7	-9.3%	-2.0
CC1CCC(C(=O)c2c(O)c3ccccc3oc2=O)CC1 (stereo not drawn)	nt	8.8%	17.9%	-5.7	-104.0%	1.5
COc1ccc(-n2nc(C(=O)Nc3nc4ccc(OC)cc4s3)c3ccccc3c2=O)cc1	14.8%	4.6%	-25.0%	-14.2	9.2%	-10.0

Bioassay records (PubChem BioAssay)
